Data from PubChem BioAssay.

Experiments:
[1] = tested on: Botulinum neurotoxin type F light chain protease (Clostridium botulinum); assay: Botulinum neurotoxin type F light chain protease inhibition, multiplex microsphere flow cytometry, validation set (AID 588459); conditions: multiplex microsphere protease substrate cleavage assay, at 10 µM, hits give high values
[2] = molecular target: Botulinum neurotoxin type A (Clostridium botulinum) (UniProt P0DPI0); assay: BoNT/A light chain protease inhibitors, biochemical, multiplex microsphere flow cytometry, validation set (AID 588460); conditions: at 10 µM, hits give high values
[3] = molecular target: Lethal factor (Bacillus anthracis) (UniProt P15917); assay: Lethal factor protease inhibitors, Bacillus anthracis, multiplex microsphere cleavage assay, validation set (AID 588461); conditions: flow cytometry, at 10 µM, hits give high values

Measured: inhibition

Cc1ccc2c(c1)c1c(n2C)C(=O)CCC1
inactive: [1] -1.5% | [2] -1% | [3] 3.3%

COCCCC/C(=N\OCCN)c1ccc(C(F)(F)F)cc1
inactive: [1] -1.3% | [2] -0.2% | [3] -0.1%

COc1ccc2cc(CCC(C)=O)ccc2c1
inactive: [1] -2.3% | [2] 0.4% | [3] 6.3%

Cc1nc(N)nc2c1CCCC2
inactive: [1] 2.4% | [2] 1.2% | [3] 4.9%

O=C(NO)c1ccccc1O
inactive: [1] 3.3% | [2] 2% | [3] -4%

CC(C)=CCCC(C)CN1CCC(N2CCC(C(=O)N3CCCC3)CC2)CC1 (configuration not stated)
inactive: [1] 1.8% | [2] -0.4% | [3] -1.1%

CCc1cc2c(=O)c(-c3ccc(F)cc3)c(C)oc2cc1OCC(=O)O
inactive: [1] 3.9% | [2] 2.2% | [3] -1.1%

CC(C)(C)[C@]1(O)CCN2C[C@H]3c4ccccc4CCc4cccc(c43)[C@@H]2C1
inactive: [1] -2.1% | [2] 0% | [3] -2.4%

O=C(O)c1ccc(N2C(=O)/C(=C\c3ccccc3)N=C2c2ccccc2)cc1
inactive: [1] 1% | [2] -1.6% | [3] 4.4%

Fc1ccc(-n2cc(CNCCc3ccccn3)c(-c3ccccc3Cl)n2)cc1
inactive: [1] -1.9% | [2] 1.1% | [3] 6.5%

COc1ccc(S(=O)(=O)NC(Cc2cnc[nH]2)C(=O)O)cc1 (configuration not stated)
inactive: [1] 2.4% | [2] -0.6% | [3] -0.5%

Cc1oc2c(C)c3oc(=O)c4c(c3cc2c1C)CCCC4
inactive: [1] 0.8% | [2] -0.2% | [3] 1.3%

O=CNC1CCCc2c1[nH]c1ccc(Cl)cc21 (configuration not stated)
inactive: [1] -1.4% | [2] 0.2% | [3] 1.6%

CCCCN(CCCC)CCCOC(=O)c1ccc(N)cc1
inactive: [1] -1.6% | [2] 0.8% | [3] 1.4%

Cn1c(=O)c2nc3ccccc3nc2n(C)c1=O
inactive: [1] -0.9% | [2] 0.5% | [3] -5.4%

COc1ccc(NS(=O)(=O)c2ccc(N)cc2)nn1
inactive: [1] 7.2% | [2] 2% | [3] -0.1%

COc1ccc(Cc2noc(CN(C)CC3(N4CCOCC4)CCCCC3)n2)cc1OC
inactive: [1] 7.7% | [2] 4.3% | [3] -0.4%

CCCC(=O)O[C@]1(C(=O)CCl)[C@@H](C)C[C@H]2[C@@H]3CCC4=CC(=O)C=C[C@]4(C)[C@@]3(F)C(=O)C[C@@]21C
inactive: [1] 0.9% | [2] -0.6% | [3] 1%

COC(=O)CN1C(=S)N(c2ccc(F)cc2)C(=O)C1CC(=O)Nc1ccccc1 (configuration not stated)
inactive: [1] -5.7% | [2] -2% | [3] -5.6%

COc1ccccc1C(CC(=O)Nc1ccccc1C)c1ccc(OC(C)C)cc1 (configuration not stated)
inactive: [1] -0.1% | [2] -0.8% | [3] -7.4%

CC(C)COCC1CC2(CC(C)(c3csc(N)n3)OC2=O)C(=O)O1 (configuration not stated)
inactive: [1] -3.2% | [2] -1.9% | [3] 9.1%

O=C(Cc1ccccc1[N+](=O)[O-])NCc1ccncc1
inactive: [1] -3.6% | [2] 0.9% | [3] -5.4%

CC(C)Cc1cc(C(=O)N2CCC(N3CCC(C(=O)N4CCCC4)CC3)CC2)n[nH]1
inactive: [1] -0.1% | [2] -2% | [3] -0.4%

Cn1c(SCC(=O)c2ccccc2)nnc1-c1ccncc1
inactive: [1] 1.7% | [2] 0.4% | [3] 3.4%

CC(C)Cn1c(=S)[nH]c2cc(C(=O)O)ccc2c1=O
inactive: [1] -4.3% | [2] -0.4% | [3] -0.6%

Cc1ccc2c(c1)C(CCN)C(=O)N2Cc1ccccc1 (configuration not stated)
inactive: [1] -1% | [2] 0.7% | [3] 6.7%

COc1ccccc1NC(=O)N1CCc2[nH]c3ccc(Cl)cc3c2C1
inactive: [1] 6.8% | [2] 0.4% | [3] -0.7%

CC(C)(C)C(=O)NC(=S)NNC(=O)c1ccncc1
inactive: [1] 8.3% | [2] 2.9% | [3] -3.3%

CO[C@@H]1O[C@@H]2COC(c3ccccc3)O[C@@H]2[C@@H](OC)[C@@H]1O (some centres not stated)
inactive: [1] 1.6% | [2] -0.6% | [3] 2.5%
